Hits are enriched below; roughly 7.5% of the tested compounds scored in any of these assays.
Vaccinia Venus – qHTS for Stage-Specific Inhibitors of Vaccinia Orthopoxvirus: Venus Reporter Primary qHTS | Vaccinia virus Venus reporter expression, fluorescence | Potency, µM (highest dose often 36.5 µM), for the others: top-dose activity change, negative = inhibition, hits mostly inhibitors | actives 0.46% (n = 330,000) | AID 720580, 2013; calls by dose curve; tested in A549 cells; note: potency is the fitted concentration of half-maximal effect; % is set by controls: 0 for no effect and ±100 for the full control effect; nearly all actives have a fitted effect of over 30% in size
HCV inh – qHTS Assay for Inhibitors of Hepatitis C Virus (HCV); Huh7.5.1 HCVcc-Cre infection, luciferase reporter, 44 h; Potency, µM (doses to about 41.8 µM), without a hit: at the highest dose activity change, negative = inhibition, actives largely listed as inhibitors; actives 3.4% (n = 340,000); note: potency is the fitted concentration of half-maximal effect; % is set by controls: 0 for no effect and ±100 for the full control effect
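Seed cells (1,000/well) for 4 h; treat with compound and infect with HCVcc-Cre, moi about 0.5. Incubate 44 h, then detect luciferase activity.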
FBPA Giardia inh – qHTS Assay for Inhibitors of Fructose-1,6-bisphosphate Aldolase from Giardia Lamblia; Potency, µM (doses to about 59.6 µM), for inactives: at the highest dose activity, negative = inhibition, hits mostly inhibitors; actives 0.71% (n = 290,000); A8B2U2; purified Giardia FBPA; AID 2451, 2010; note: potency is the fitted concentration of half-maximal effect; % is set by controls: 0 for no effect and ±100 for the full control effect; nearly all actives have a fitted effect of over 55% in size
Target sequence (A8B2U2 whole entry, looked up): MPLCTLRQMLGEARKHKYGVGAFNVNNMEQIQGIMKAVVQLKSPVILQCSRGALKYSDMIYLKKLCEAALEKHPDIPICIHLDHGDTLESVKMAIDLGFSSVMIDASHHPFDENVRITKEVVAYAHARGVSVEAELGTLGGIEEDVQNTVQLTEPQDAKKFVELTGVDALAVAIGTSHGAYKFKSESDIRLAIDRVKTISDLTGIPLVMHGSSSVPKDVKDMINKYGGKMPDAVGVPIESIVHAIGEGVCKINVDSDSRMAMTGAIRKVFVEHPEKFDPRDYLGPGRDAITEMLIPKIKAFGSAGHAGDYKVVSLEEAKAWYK
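40 nM FBPA preincubated 10 min at RT with compound (up to 57.5 uM final), then substrate plus GAPDH/TPI/NAD/arsenate coupling and diaphorase/resazurin added. Fluorescence read after 20 min at RT, 525/598 nm.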
HCMV antiviral – qHTS Assay for inhibitors of the human cytomegalovirus (HCMV). actives 4.5% (n = 410,000). activity change, negative = inhibition, % at 57.5 µM. HFF cells, HCMV-luciferase reporter, 72 h; stronger effect = lower value; in the data active = activity change below about -60%; inconclusive = no clear call, values can overlap the other calls; inactive = above about -39%; note: % is set by controls: 0 for no effect and ±100 for the full control effect
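Screen run at 2 compound doses on HFFs infected with reporter HCMV, MOI 1 PFU/cell. Luciferase activity from cell lysates at 72 h post infection gave inhibition relative to buffer-only and Salinomycin wells.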
VACV mCherry inh – qHTS for Stage-Specific Inhibitors of Vaccinia Orthopoxvirus: mCherry Reporter Primary qHTS; actives 0.63% (n = 310,000); Potency, µM (series often up to 36.5 µM), for inactives: top-dose activity change, negative = inhibition, most hits filed as inhibitors; Vaccinia virus mCherry reporter infection, fluorescence; AID 720579, 2013; calls by dose curve; tested in A549 cells; note: potency is the fitted concentration of half-maximal effect; % is set by controls: 0 for no effect and ±100 for the full control effect; nearly all actives have a fitted effect of over 35% in size
FMDV inh – High Throughput Screening for Foot and Mouth Disease Virus Antivirals; AID 1159524, 2015; actives 1.2% (n = 410,000); FMDV antiviral cell-based qHTS; Potency, µM (series often up to 57.9 µM), without a hit: at the top dose activity change, negative = inhibition, usual class: inhibitors; calls by dose curve; tested in HEK293T cells; note: read-out not given here; potency is the fitted concentration of half-maximal effect; % is set by controls: 0 for no effect and ±100 for the full control effect; nearly all actives have a fitted effect of over 45% in size
HCV confirm – qHTS Assay for Inhibitors of Hepatitis C Virus (HCV): Confirmation Assay for Cherry-picked Compounds | shares compounds with HCV inh | Potency, µM (series often up to 41.8 µM), inactives show top-dose activity, negative = inhibition, usual class: inhibitors | HCVcc-Cre infectious virus cell assay, luciferase, inhibition | actives 78% (n = 640); note: potency is the fitted concentration of half-maximal effect; nearly all actives have a fitted effect of over 80% in size
HCV host tox – qHTS Assay for Inhibitors of Hepatitis C Virus (HCV): Cytotoxicity Counterscreen for Cherry-picked Compounds | Potency, µM (top dose mostly 41.8 µM), without a hit: at the top dose activity change, negative = cytotoxicity, most hits filed as inhibitors | shares compounds with HCV inh | HCV host cell line cytotoxicity counterscreen | AID 720576, 2013 | actives 22% (n = 640);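 note: potency is the fitted concentration of half-maximal effect; 44 h compound exposure; % is set by controls: 0 for no effect and ±100 for the full control effect; nearly all actives have a fitted effect of over 55% in size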
Starred values were filed as active, the others as inactive; i = inactive; ? = inconclusive; nt = no result shown; [ ] = dose if it differs, or a comment. Unless noted, calls come from the whole dose curve; as a rule, active = well fitted curve in the direction sought with a large enough effect; inconclusive = small, poorly fitted or top-dose-only effect, or another doubt; inactive = no such curve, though single readings can be large; an effect the other way counts as inactive or inconclusive.

SMILES	Vaccinia Venus	HCV inh	FBPA Giardia inh	HCMV antiviral	VACV mCherry inh	FMDV inh	HCV confirm	HCV host tox
Cc1ccc(O)c(NC2=C(Cl)C(=O)N(Cc3ccccc3)C2=O)c1	-18.9%	-19.4%	-24.6%	-2.2	?	6.7%	nt	nt
Cc1ccc(-c2csc(Cc3nc(-c4cc5ccccc5oc4=O)cs3)n2)cc1	-20.2%	5.01µM*	-1.5%	-79.7*	-14.7%	nt	4.99µM*	6.28µM*
Cc1c(NC(=O)c2cc3c(s2)-c2ccccc2OC3)cccc1[N+](=O)[O-]	-26.2%	?	-6.0%	?	?	28.2µM*	6.28µM*	-3.9%
Cc1ccc(-n2nnnc2SCCNS(=O)(=O)c2ccccc2)cc1C	-20.4%	?	1.9%	-19.0	-6.2%	nt	14.1µM*	-16.5%
Cc1ccc(S(=O)(=O)N2CCC(=O)N(CCOCc3ccc(C(F)(F)F)cc3)CC2)cc1	?	?	-2.3%	?	?	?	2.23µM*	?
Cc1sc2ncn(CC(=O)Nc3ccc(F)cc3Cl)c(=O)c2c1S(=O)(=O)N1CCN(c2ncccn2)CC1	-5.2%	nt	nt	8.1	1.8%	-19.0%	nt	nt
Cc1cnc(C=NNC(N)=S)c2cccc(N)c12	-28.6%	?	nt	-19.6	?	-20.5%	?	-32.9%
Cc1sc2ncn(CC(=O)N3CCN(c4ccc(F)cc4)CC3)c(=O)c2c1S(=O)(=O)N1CCCCC1	-12.0%	nt	nt	-8.0	-3.6%	-14.1%	nt	nt
CC(=O)N(C)c1ccc(OCC(O)Cn2c3ccc(Cl)cc3c3cc(Cl)ccc32)cc1 (centres undefined)	-7.9%	0.891µM*	-6.4%	nt	-2.6%	?	3.96µM*	28µM*
Cc1ccc2nc(SCC(=O)N3CCC4(CC3)CC4C(=O)Nc3ccc(F)c(F)c3)[nH]c2c1 (centres undefined)	-8.2%	nt	nt	nt	-6.4%	-4.0%	nt	nt
O=C(CN1CCN(C(C(=O)Nc2ccc(Cl)cc2C(F)(F)F)c2ccccc2)CC1)NC1CC1 (centres undefined)	nt	-5.6%	nt	1.8	nt	-25.6%	nt	nt
CCOC(=O)N1CCN(C(=O)c2ccc3c(=O)n(-c4ccccc4F)c(=S)[nH]c3c2)CC1	-18.6%	4.2%	-28.5%	-39.0	-30.6%	-2.8%	nt	nt
COc1ccc2[nH]cc(CCNC(=O)CC[C@H]3O[C@@H](n4cc(C)c(=O)[nH]c4=O)C[C@@H]3O)c2c1	-0.4%	-17.0%	nt	14.6	i	-17.8%	nt	nt
Nc1nc(Cl)cc(N2CCC(c3cc(-c4ccc(Cl)cc4)n[nH]3)CC2)n1	nt	3.98µM*	-1.3%	-103.7*	nt	15.8µM*	11.2µM*	?
CCCC(=O)n1nc(-c2ccco2)nc1NCc1ccccc1Cl	-2.2%	nt	nt	20.5	-11.9%	31.4%	nt	nt
CC1CCCN(CC(O)COc2ccc(-c3ccccc3)cc2)C1 (centres undefined)	-25.9%	2.82µM*	7.6%	-28.4	-27.7%	-24.0%	15.8µM*	52.4%
OCCNCC(O)Cn1c2ccccc2c2ccccc21 (centres undefined)	nt	7.8%	4.2%	22.7	nt	0.0%	nt	nt
Fc1ccccc1-c1nc(-c2ccc(Br)o2)no1	nt	?	4.8%	nt	nt	-24.4%	nt	nt
COC(=O)c1cc2c(C)cc3ccc(C)cn3c-2c1C(=O)OC	-6.6%	3.98µM*	-13.9%	-21.4	nt	0.0%	11.2µM*	43.3%
Cc1nn2c(NCCCN(C)C)c3c(nc2c1-c1ccccc1)CCCC3	-8.3%[7.34 µM]	2µM*	9.8%	-20.3	-20.5%[7.34 µM]	-13.7%	7.05µM*	5.9%
Cc1cccc(C)c1OCC(=O)Nc1ccc(NC(=O)c2ccco2)cc1	-13.5%	-22.6%	1.4%	-11.9	i	-7.9%	nt	nt
N=C1C(c2ccccc2)=C(O)CN1CCCO	nt	27.1%	5.9%	-9.1	nt	-22.4%	nt	nt
O=C(NCc1ccc2c(c1)OCO2)C1CCN(C(=O)Nc2ccc(Cl)cc2)CC1	nt	?	-0.5%	62.7	nt	-0.1%	12.5µM*	-1.0%
Cc1ccc(C(C)C)cc1OCC(=O)NNC(=O)Nc1ccccc1	-26.2%	-16.5%	8.6%	-37.5	-3.7%	6.5%	nt	nt
Cc1ccc(N2CCN(C(=O)c3cc4cc5ccc(C)cc5nc4s3)CC2C)cc1 (centres undefined)	-10.7%	nt	nt	1.0	-3.7%	42.7%	nt	nt
SMILES	Vaccinia Venus	HCV inh	FBPA Giardia inh	HCMV antiviral	VACV mCherry inh	FMDV inh	HCV confirm	HCV host tox
CN1CCN(c2ccc(CNS(=O)(=O)Cc3cccc(C(F)(F)F)c3)cc2)CC1	nt	5.62µM*	0.6%	?	nt	?	5.6µM*	2.5µM*
CC[C@]12c3[nH]c4cc(-c5ccco5)ccc4c3CCN1C(=O)[C@@H](CC(=O)NC(C)(C)C)C[C@@H]2C(=O)N1CCN(C(=O)c2ccco2)CC1	?	-11.5%[8.37 µM]	nt	-6.7	-19.7%	-18.2%	nt	nt
CCCN1C(=O)c2[nH]nc(-c3ccccc3O)c2C1c1cccc(OCc2ccccc2)c1 (centres undefined)	?	nt	nt	-13.5	?	-24.5%	nt	nt
CCc1ccc(C(CNC(=O)c2ccc3c(=O)n(-c4ccccc4F)c(=S)[nH]c3c2)N(C)C)cc1 (centres undefined)	?	5.01µM*	-8.5%	?	?	?	1.41µM*	31.5µM*
Cc1cc(NC(=O)CSc2nc3cc(Cl)ccc3o2)no1	2.9%	-20.4%	nt	-39.2	-8.4%	-10.3%	nt	nt
Oc1ccccc1-c1nc(NCc2cccnc2)c2ccccc2n1	?	5.62µM*	-3.9%	-30.1	?	-1.6%	12.5µM*	12.1%
CC(C)N1CCC(N2CCN(Cc3ccc(-c4ccccc4Cl)o3)CC2CCO)CC1 (centres undefined)	-17.8%	3.98µM*	?	-31.0	-10.5%	-20.0%	6.28µM*	27.7%
CCOC(=O)Nc1ccc2c(c1)N(C(=O)N1CCN(C)CC1)c1ccccc1S2	nt	-16.3%	0.0%	-4.0	nt	0.4%	nt	nt
Cc1ccc(S(=O)(=O)Nc2cccc(C(=O)NCc3ccc(S(N)(=O)=O)cc3)c2)cc1	nt	8.4%	10.1%	6.8	nt	6.6%	nt	nt
NC(=S)NN=Cc1nccc2ccccc12	?	2.82µM*	nt	-98.0*	?	11.5%	6.28µM*	?
CCOc1cc(/C=C2/SC(=S)NC2=O)ccc1OC(=O)c1ccco1	i	3.55µM*	5.8%	0.1	-8.4%	4.4%	-14.9%	-9.5%
COC(=O)Cn1cc(S(=O)(=O)NCc2ccc(C)cc2)c2cc([N+](=O)[O-])ccc21	nt	18.5%	0.9%	-23.2	nt	33.4%	nt	nt
Cc1cnc[nH]1	-11.0%	-60.7%	nt	-22.3	i	-16.3%	8.6%	-6.5%

Compound activity deposited in PubChem by National Center for Advancing Translational Sciences (NCATS).
